Data: PubChem BioAssay (NCATS)
Inconclusive results are not listed. The source made the active and inactive calls. The call rests on the fitted dose curve; in most records, active means well fitted curve in the direction sought with a large enough effect; inconclusive means small, poorly fitted or top-dose-only effect, or another doubt; inactive means no such curve, though single readings can be large; an effect the other way counts as inactive or inconclusive.

Experiments:
[1] = qHTS of pediatric cancer cell lines to identify multiple opportunities for drug repurposing: Primary screen for A673 cells (AID 1347092); further: nearly all actives have a fitted effect of over 45% in size
Method in brief: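 A673 cells (500-1,000 cells/well) were treated 48 hours at 37 degrees C with compounds at 11-point (0.78 nM to 46 µM) or 8-point (0.59 nM to 46 µM) dilutions. Viability read by CellTiter-Glo luminescence; concentration-response curves fitted.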

[2] = qHTS of pediatric cancer cell lines to identify multiple opportunities for drug repurposing: Primary screen for SK-N-MC cells (AID 1347093); further: series mostly up to about 46 µM
Method in brief: (§1)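 Metabolically active cells were quantified by ATP-dependent luminescence (CellTiter-Glo, 15 min at room temperature) following 48 h treatment. Cells had been plated at 500-1,000 per well and settled for 5 h beforehand.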

[3] = qHTS of pediatric cancer cell lines to identify multiple opportunities for drug repurposing: Primary screen for BT-37 cells (AID 1347094); further: series mostly up to about 57 µM
Method in brief: (§2)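 Primary screen of approved and investigational compounds on cells in growth media at 37 degrees C, 5% CO2. MIPE set at 11-point and NPC set at 8-point dilutions; viability scored by ATP-based luminescence at 48 hours.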

[4] = qHTS of pediatric cancer cell lines to identify multiple opportunities for drug repurposing: Primary screen for NB-EBc1 cells (AID 1347095)
Method in brief: as §2

[5] = qHTS of pediatric cancer cell lines to identify multiple opportunities for drug repurposing: Primary screen for U-2 OS cells (AID 1347096); further: nearly all actives have a fitted effect of over 50% in size
Method in brief: (§3)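 Cells (500-1,000/well) in growth media were settled 5 h at 37 degrees C, then given compounds for 48 h. Viability was read as CellTiter-Glo luminescence. Primary runs used MIPE at 11 points (0.78 nM-46 µM) and NPC at 8 points (0.59 nM-46 µM); follow-ups used 11 points.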

[6] = qHTS of pediatric cancer cell lines to identify multiple opportunities for drug repurposing: Primary screen for Saos-2 cells (AID 1347097); further: nearly all actives have a fitted effect of over 40% in size
Method in brief: as §2

[7] = qHTS of pediatric cancer cell lines to identify multiple opportunities for drug repurposing: Primary screen for SK-N-SH cells (AID 1347098);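 further: DMSO served as neutral control and bortezomib at 2.3 µM as positive control; nearly all actives have a fitted effect of over 65% in size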
Method in brief: (§4)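 Cells (500-1,000/well) rested 5 h, then received compounds for 48 h; metabolically active cells were measured by CellTiter-Glo luminescence. Final concentrations spanned up to 46 µM (MIPE, 11-point) or 0.59 nM-46 µM (NPC, 8-point) in primary screens, 11-point in follow-ups.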

[8] = qHTS of pediatric cancer cell lines to identify multiple opportunities for drug repurposing: Primary screen for NB1643 cells (AID 1347099); further: nearly all actives have a fitted effect of over 50% in size
Method in brief: as §2

[9] = qHTS of pediatric cancer cell lines to identify multiple opportunities for drug repurposing: Primary screen for LAN-5 cells (AID 1347100)
Method in brief: as §3

[10] = qHTS of pediatric cancer cell lines to identify multiple opportunities for drug repurposing: Primary screen for BT-12 cells (AID 1347101); further: nearly all actives have a fitted effect of over 25% in size
Method in brief: as §4

[11] = qHTS of pediatric cancer cell lines to identify multiple opportunities for drug repurposing: Primary screen for Rh18 cells (AID 1347102); further: nearly all actives have a fitted effect of over 65% in size
Method in brief: as §3

[12] = qHTS of pediatric cancer cell lines to identify multiple opportunities for drug repurposing: Primary screen for OHS-50 cells (AID 1347103); further: nearly all actives have a fitted effect of over 40% in size
Method in brief: as §4

[13] = qHTS of pediatric cancer cell lines to identify multiple opportunities for drug repurposing: Primary screen for RD cells (AID 1347104); further: nearly all actives have a fitted effect of over 55% in size
Method in brief: as §2

[14] = qHTS of pediatric cancer cell lines to identify multiple opportunities for drug repurposing: Primary screen for MG 63 (6-TG R) cells (AID 1347105); further: nearly all actives have a fitted effect of over 50% in size
Method in brief: as §2

[15] = qHTS of pediatric cancer cell lines to identify multiple opportunities for drug repurposing: Primary screen for control Hh wild type fibroblast cells (AID 1347106);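 further: series mostly up to about 46 µM; a drop in luminescence marks cytotoxicity and a rise apparent proliferation; nearly all actives have a fitted effect of over 55% in size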
Method in brief: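 Viability after 48 h compound treatment at 37C, 500-1,000 cells/well, read as ATP luminescence with CellTiter-Glo. Primary screens used 11-point (MIPE, 0.78 nM-46 µM) or 8-point (NPC, 0.59 nM-46 µM) final concentrations; follow-up screens used 11-point dilutions.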

[16] = qHTS of pediatric cancer cell lines to identify multiple opportunities for drug repurposing: Primary screen for Rh30 cells (AID 1347107); further: series mostly up to about 46 µM; nearly all actives have a fitted effect of over 75% in size
Method in brief: as §3

[17] = qHTS of pediatric cancer cell lines to identify multiple opportunities for drug repurposing: Primary screen for Rh41 cells (AID 1347108);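 further: series mostly up to about 46 µM; luminescence drop marks cytotoxic hits; nearly all actives have a fitted effect of over 70% in size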
Method in brief: as §2

[18] = qHTS of pediatric cancer cell lines to identify multiple opportunities for drug repurposing: Confirmatory screen for NB1643 cells (AID 1347109); further: nearly all actives have a fitted effect of over 45% in size; further: potency means the concentration at half of the fitted maximal effect
Method in brief: as §3

[19] = qHTS of pediatric cancer cell lines to identify multiple opportunities for drug repurposing: Confirmatory screen for A673 cells (AID 1347110);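 further: cells exposed to compound for 48 h before the viability read; nearly all actives have a fitted effect of over 65% in size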; further: potency means the concentration at half of the fitted maximal effect
Method in brief: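 A673 cells at 500-1,000 cells/well were dosed 5 h after plating, in dilution series up to 46 uM final; primary runs used 8 or 11 points and confirmatory runs used 11 points. Viability was read by CellTiter-Glo luminescence after 48 h, against DMSO and 2.3 uM bortezomib controls.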

[20] = qHTS of pediatric cancer cell lines to identify multiple opportunities for drug repurposing: Confirmatory screen for SK-N-MC cells (AID 1347111);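 further: cells exposed to compound for 48 h before the readout; nearly all actives have a fitted effect of over 70% in size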; further: potency means the concentration at half of the fitted maximal effect
Method in brief: as §1

Measured: Potency

NCCC(O)(P(=O)(O)O)P(=O)(O)O
not listed: [18] | [19] | [20]
inactive: all other assays above

CC[N+](CC)(CCNC(=O)C(=O)NCC[N+](CC)(CC)Cc1ccccc1Cl)Cc1ccccc1Cl
not listed: [18] | [19] | [20]
inactive: all other assays above

N[C@@H](CCC(=O)N[C@@H](CS)C(=O)NCC(=O)O)C(=O)O
not listed: [18] | [19] | [20]
inactive: all other assays above

CC(C)(Oc1ccc(Cl)cc1)C(=O)O
not listed: [18] | [19] | [20]
inactive: all other assays above

NC[C@H]1O[C@H](O[C@H]2[C@H](O)[C@@H](O[C@H]3O[C@H](CO)[C@@H](O)[C@H](N)[C@H]3O)[C@H](N)C[C@@H]2N)[C@H](N)[C@@H](O)[C@@H]1O
not listed: [18] | [19] | [20]
inactive: all other assays above

CCN(CC)C(=O)N1CCN(C)CC1
not listed: [18] | [19] | [20]
inactive: all other assays above

COc1ccc(C2C(=O)c3ccccc3C2=O)cc1
not listed: [18] | [19] | [20]
inactive: all other assays above

CC1(C)O[C@@H]2[C@@H](CO[C@@]3(COS(N)(=O)=O)OC(C)(C)O[C@@H]23)O1
not listed: [18] | [19] | [20]
inactive: all other assays above

CC(C)(CO)[C@@H](O)C(=O)NCCCO
not listed: [18] | [19] | [20]
inactive: all other assays above

OCc1ccccc1O
not listed: [18] | [19] | [20]
inactive: all other assays above

NC(=O)CC[C@@H]1NC(=O)[C@H](Cc2ccccc2)NC(=O)[C@H](Cc2ccc(O)cc2)NC(=O)CCSSC[C@@H](C(=O)N2CCC[C@H]2C(=O)N[C@@H](CCCN=C(N)N)C(=O)NCC(N)=O)NC(=O)[C@H](CC(N)=O)NC1=O
inactive: all assays above

CC[C@@H](CO)NCCN[C@@H](CC)CO
not listed: [18] | [19] | [20]
inactive: all other assays above

CCOC(=O)c1cccc(N)c1
not listed: [18] | [19] | [20]
inactive: all other assays above

COc1cc(OC)cc(OC)c1
not listed: [18] | [19] | [20]
inactive: all other assays above

C[C@]12C=CC(=O)C=C1[C@@H](F)C[C@@H]1[C@@H]2[C@@H](O)C[C@@]2(C)[C@H]1CC[C@]2(O)C(=O)CO
inactive: all assays above

CCN(CC)CCNC(=O)COc1ccc(Cl)cc1
not listed: [18] | [19] | [20]
inactive: all other assays above

CCCCCCCCCCCCCCCCCC(=O)OCC(O)CO (stereo not drawn)
not listed: [18] | [19] | [20]
inactive: all other assays above

C[C@H](CCC(=O)O)[C@H]1CC[C@H]2[C@@H]3C(=O)C[C@@H]4CC(=O)CC[C@]4(C)[C@H]3CC(=O)[C@]12C
not listed: [18] | [19] | [20]
inactive: all other assays above

NC(=O)c1cc[n+](CC2=C(C(=O)[O-])N3C(=O)[C@@H](NC(=O)Cc4cccs4)[C@H]3SC2)cc1
not listed: [18] | [19] | [20]
inactive: all other assays above

COC(=O)[C@@H]1CC2=CC(=O)CC[C@]2(C)[C@@]23O[C@@H]2C[C@@]2(C)[C@@H](CC[C@@]24CCC(=O)O4)[C@H]13
not listed: [18] | [19] | [20]
inactive: all other assays above

COc1ccc(OC)c(C(O)CNC(=O)CN)c1 (stereo not drawn)
not listed: [18] | [19] | [20]
inactive: all other assays above

Cc1ncc(CSSCc2cnc(C)c(O)c2CO)c(CO)c1O
not listed: [18] | [19] | [20]
inactive: all other assays above

CC(=O)OCC(=O)[C@@]12N=C(C)O[C@@H]1C[C@H]1[C@@H]3CCC4=CC(=O)C=C[C@]4(C)[C@H]3[C@@H](O)C[C@@]12C
active: [18] 2330 nM | [19] 293 nM | [20] 261 nM
inactive: all other assays above

C/C=C/c1ccc(OC)cc1
not listed: [18] | [19] | [20]
inactive: all other assays above

OC[C@H]1O[C@H](O[C@]2(CCl)O[C@H](CCl)[C@@H](O)[C@@H]2O)[C@H](O)[C@@H](O)[C@H]1Cl
not listed: [18] | [19] | [20]
inactive: all other assays above

CC(=O)OCC(=O)NCCCOc1cccc(CN2CCCCC2)c1
not listed: [18] | [19] | [20]
inactive: all other assays above

Cc1ccnc(NS(=O)(=O)c2ccc(N)cc2)n1
not listed: [18] | [19] | [20]
inactive: all other assays above
